Compounds without any hit were thinned out: in the full panel of roughly 83,000, 20% have a hit.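 For each line, cells grew in 96-well plates with the test compound present at a single concentration for 48 hours.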 Unmarked numbers belong to inactive results. Activity calls are given as the source filed them. The calls were made as follows: active = growth percent below 10; inactive = the rest.

The assay relates to MDA-MB-468 breast. In words: NCI-60 one-dose screen, 48 h (100 = growth as untreated, 0 = no growth, -100 = all killed). The settings on record: 10 µM unless noted.
On to `C#Cc1ccccc1NC(=O)c1sc2nc3c(cc2c1N)CCCCCC3`, for which the growth is 73.5%. The result for `COc1ccc(/C=N/NC(=O)c2c(N)nn(C)c2Nc2ccccc2)cc1` reads -1.26% (active). As to `Nc1nc2c(ncn2C2OC3COP(=O)(O)OC4C(COP(=O)(O)OC2C3O)OC(n2cnc3c(N)ncnc32)C4O)c(=O)[nH]1` (stereo not given), the growth is 116%. The result for `O=C1c2ccccc2Cc2cccc(Cl)c21` reads 92.7%; that for `CN(C)S(=O)(=O)c1ccc(S(=O)(=O)Nc2cccc(Cl)c2N2CCCCC2)cc1`, 67.8%.

Regarding `Nc1cc(-c2c[nH]c3ccc(F)cc23)nc2cc(-c3c[nH]c4ccc(F)cc34)nn12`, the growth was 115%. For `Fc1cnccc1C1CC(c2ccc(N3CCNCC3)cc2)=NN1` (stereo not given), the growth was 114%. Under `CCCCCCCCCCCCCCCCN=C(CC(=O)O)C(=O)O` stands 95.2%; under `Cc1ccc(-c2cc3c(cc2O)C2CCCCC2(N2CCOCC2)O3)cc1` (stereo not given), 87.9%. The result for `C#C[C@]1(O)CC[C@H]2[C@@H]3CC=C4c5sc(N(C)c6ccccc6)nc5CC[C@]4(C)[C@H]3CC[C@@]21C` reads 76.2%; that for `CCOC(=O)c1cnn(-c2ccc(S(N)(=O)=O)cc2)c1N`, 94.7%; that for `C=C1C[C@H](O)[C@H](Br)C(C)(C)[C@@]12CCC(C)=C(Cl)C2`, -28.3% (active). For the compound `CCCCCCCCCCCC[n+]1c(C)cc(N)c2ccccc21`, the growth is -34% (active). With `O=C(Nc1ccc2ncsc2c1)c1csc(Nc2ccc3[nH]ncc3c2)n1`, the growth is 35.6%. On to `COc1ccc(/C=C/c2nc3ccccc3nc2/C=C/c2ccc(OC)cc2)cc1`, for which the growth is 88.1%.

These data come from PubChem BioAssay (NCI).
